Most compounds without a hit are left out; they make up all but 12% or so of the library.
HP1b binding inh = inhibitors of HP1-beta chromodomain binding to methylated histone tails; P83916; AlphaScreen HP1-beta / biotin-H3K9me3 peptide binding; Potency, µM (titrated, usually from 114 µM), inactives show top-dose activity change, negative = inhibition, most hits filed as inhibitors; 390,000 compounds, 0.56% hits; AID 540317; also: potency is read from the fitted curve at half-maximal effect; nearly all actives have a fitted effect of over 70% in size
Target sequence (P83916 whole entry, looked up): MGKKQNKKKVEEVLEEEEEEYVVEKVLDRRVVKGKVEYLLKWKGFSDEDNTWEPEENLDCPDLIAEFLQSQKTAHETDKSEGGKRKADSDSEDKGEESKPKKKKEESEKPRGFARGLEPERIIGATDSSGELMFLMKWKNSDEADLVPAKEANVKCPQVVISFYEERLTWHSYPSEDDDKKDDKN
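AlphaScreen: HP1-beta (50 nM) preformed 30 min with biotin-H3(1-18)K9me3 peptide (50 nM) in PBS pH 7.4, 0.01% Tween-20. Compound added for 30 min at RT, then streptavidin donor/nickel chelate acceptor beads (10 ug/mL) for 30 min.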
BAZ2B inh = blocks human BAZ2B; Q9UIF8; AlphaScreen BAZ2B-H3K14Ac peptide displacement; Potency, µM (highest dose often 114 µM), without a hit: at the top dose activity change, negative = inhibition, most hits filed as inhibitors; 360,000 compounds, 4.4% hits; also: potency is read from the fitted curve at half-maximal effect; % is scaled to controls: 0 for no effect and ±100 for the full control effect; nearly all actives have a fitted effect of over 60% in size
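AlphaScreen displacement: compounds (up to 110uM) incubated 30 min at room temperature with a preformed 50 nM BAZ2B/50 nM biotinylated H3K14Ac peptide complex in PBS pH 7.4 with Tween-20. Donor and acceptor beads at 10 ug/mL final added, 20 min light-protected before reading.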
G9a inh = G9a (human) methyltransferase inhibition. Q96KQ7. G9a H3K9 monomethylation, AlphaScreen, 2 h. Potency, µM (titrated, usually from 102 µM), without a hit: top-dose activity, negative = inhibition, actives largely listed as inhibitors. 350,000 compounds, 8.8% hits; also: potency is read from the fitted curve at half-maximal effect; % is scaled to controls: 0 for no effect and ±100 for the full control effect; nearly all actives have a fitted effect of over 75% in size
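G9a (20 nM) was preincubated 15 min with compound, then reacted 2 h at room temperature with 500 nM biotin-H3K9 peptide and 20 µM SAM. Monomethyl-H3K9 detected by AlphaScreen using anti-H3K9me1 antibody.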
PI5P4K alpha inh = PI5P4K alpha (human) kinase inhibition; PI5P4Kalpha enzyme, ADP-Glo luminescence, 60 min; hits give low values; max response, %; 330,000 compounds, 1.2% hits; AID 652105; active = max response of -50% or lower; inconclusive = between -30% and -50%; inactive = -30% or higher; also: value at the top dose of about 77 µM; % is scaled to controls: 0 for no effect and ±100 for the full control effect
Target sequence (P48426 whole entry, looked up): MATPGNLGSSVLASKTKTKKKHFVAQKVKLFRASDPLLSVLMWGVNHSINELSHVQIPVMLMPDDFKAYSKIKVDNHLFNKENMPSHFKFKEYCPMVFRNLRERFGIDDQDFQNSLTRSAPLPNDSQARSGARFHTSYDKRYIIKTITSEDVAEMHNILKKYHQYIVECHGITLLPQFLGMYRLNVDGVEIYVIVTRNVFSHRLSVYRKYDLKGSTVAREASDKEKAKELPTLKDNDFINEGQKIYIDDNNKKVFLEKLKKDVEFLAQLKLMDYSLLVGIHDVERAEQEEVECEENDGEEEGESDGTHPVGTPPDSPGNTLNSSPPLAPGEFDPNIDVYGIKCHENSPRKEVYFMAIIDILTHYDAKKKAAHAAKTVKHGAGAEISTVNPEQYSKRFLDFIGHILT
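Human PI5P4Kalpha with substrate in 0.038 M HEPES pH 7.4, 0.28 mM EGTA, 0.1% CHAPS, 5% DMSO; reaction started with 5 microM ATP (final), 60 min at room temperature. ADP formed read by ADP-Glo luminescence.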
PLK1 PBD inh = PLK1 (human) polo-box domain binding inhibition | AID 720504 | Potency, µM, for the others: max response, negative = inhibition, usual class: inhibitors | 360,000 compounds, 2.8% hits | Plk1 PBD binding of FITC phosphopeptide, fluorescence polarization; also: potency is read from the fitted curve at half-maximal effect; series mostly up to about 57 µM; % is scaled to controls: 0 for no effect and ±100 for the full control effect; nearly all actives have a fitted effect of over 65% in size
JMJD2A Tudor = blocks the human JMJD2A Tudor domain | O75164 | AlphaScreen JMJD2A-Tudor / H3K4me3 peptide binding | Potency, µM (series often up to 114 µM), for the others: at the top dose activity change, negative = inhibition, hits mostly inhibitors | 390,000 compounds, 4.4% hits; also: potency is read from the fitted curve at half-maximal effect; % is scaled to controls: 0 for no effect and ±100 for the full control effect; nearly all actives have a fitted effect of over 50% in size
* marks the source's active call; other numbers are inactive results; ? = inconclusive; / = no result given; ! = a repeat was not active; [ ] = remark or other dose. Unless noted, calls follow the shape of the dose curve; as a rule, active = well fitted curve in the direction sought with a large enough effect; inconclusive = small, poorly fitted or top-dose-only effect, or another doubt; inactive = no such curve, though single readings can be large; an effect the other way counts as inactive or inconclusive.

SMILES	HP1b binding inh	BAZ2B inh	G9a inh	PI5P4K alpha inh	PLK1 PBD inh	JMJD2A Tudor
COc1ccc2[nH]c(C)c(CCNC(=S)Nc3ccccc3C)c2c1	?	45µM*	50µM*	-2	-15%	89µM*
COC(=O)c1ccc2nc3c(cc2c1)[C@@H]1CCN2C(=O)CCC[C@H](C3)[C@H]12	34%	/	/	1	0%	1%
Cc1cc(NC(=O)CSc2ncccn2)no1	3%	-8%	?	/	-11%	?
COc1ccccc1Nc1nnc(SCC(=O)N2CC(=O)Nc3ccccc32)s1	19%	-2%	50µM*	-11	-8%	-18%
COc1ccc(C)cc1Nc1n[n+](-c2ccccc2)c(-c2ccc(NC(C)=O)cc2)s1	42%	?	32µM*	-16	-22%	-30%
CC(C)(C)c1ccc(OCC(=O)NNC(=S)NC(=O)c2ccccc2[N+](=O)[O-])c(Br)c1	?	-26%	45µM*	?	0%	?
CC(=O)C1=C(O)C(=O)N(c2ccc(Br)cn2)C1c1ccc(Br)cc1 (stereo not drawn)	-13%	?	56µM*	1	-16%	22µM*
CCC(=C(CC)c1ccc(O)cc1)c1ccc(O)cc1	/	/	11%[21.5 µM]	/	/	/
COc1ccc(-c2nc(SC(CC(=O)NCc3ccccc3)c3ccc(OC)c(OC)c3)n[nH]2)cc1 (stereo not drawn)	15%	-20%	45µM*	4	-10%	-19%
CSc1cccc(NC(=O)C2CCN(S(=O)(=O)c3ccc4c(c3)CCCN4C(=O)C3CCC3)CC2)c1	13%[57 µM]	1%	11%[59 µM]	/	/	-8%
CN1CCCCC1(C)C(=O)NCc1cc(Cl)ccc1F (stereo not drawn)	/	/	/	-2	-4%	/
CC(=O)Nc1ccn(C2CC3OCC(NC(=O)C(NC(=O)OC(C)(C)C)C(C)OCc4ccccc4)C3O2)c(=O)n1 (stereo not drawn)	11%	/	/	/	/	-14%
Cc1nc2ccn(Cc3ccco3)c(=O)c2cc1C(=O)Nc1ccc(F)cc1	22%	-16%	0%[59 µM]	/	/	-12%
COc1ccc(NC(=O)CSc2nnc(Cc3cccn3C)n2-c2ccc(F)cc2)cc1OC	5%	50µM*	?	-2	-11%	-35%
COc1ccc2cc1Oc1ccc(cc1)C[C@H]1c3c(cc(OC)c4c3Oc3c(ccc5c3[C@H](C2)N(C)CC5)O4)CCN1C	?	/	/	21	-4%	20µM*
CCc1c(C)[nH]c2c1C(=O)C(CN1CCOCC1)CC2 (stereo not drawn)	5%	/	19µM*!	1	-5%	-28%
CCOC(=O)c1cc([N+](=O)[O-])c([N+](=O)[O-])cc1NC(C)=O	16%	-36%	?	0	8.4µM*	-5%
COC(=O)C1C2CC3c4[nH]c5cc(OC)ccc5c4CCN3CC2CC(OC2CCCCO2)C1OC (stereo not drawn)	/	/	/	-3	11%	/
COCCCNC(=O)C1CCN(c2cc(C)nc3c(-c4ccc(Cl)cc4)c(C)nn23)CC1	36%	-9%	-1%[59 µM]	/	/	0%
COc1cccc(CN2CC34CCC(CC3S2(=O)=O)O4)c1 (stereo not drawn)	10%	/	/	/	/	-13%
COC(=O)C1=C[C@@H](C(=O)OC)[C@@H]2C3=C(C(=O)[C@]2(C)NC(=O)c2ccccc2)[C@H](C)[C@@H]2C(=O)NC(=O)[C@@H]2[C@@H]3C1	6%	/	/	/	/	-15%
O=C(O)c1ccccc1C(=O)Nc1ccc(S(=O)(=O)Nc2ccc(F)cc2)cc1	44%	-1%	-8%	-3	0%	1%
O=C(/C(=N/N=C/c1ccc(O)c(O)c1)c1ccccc1)c1ccccc1	?	40µM*	32µM*	-2	1%	25µM*
CC(=O)c1ccc[n+](CC(=O)NC(C)c2ccccc2)c1 (stereo not drawn)	22%	6%	12%[2.33 µM]	1	-23%	1%
CC(C)C(=O)NC(NC(=S)Nc1ccc(S(N)(=O)=O)cc1)C(Cl)(Cl)Cl (stereo not drawn)	22%	-20%	50µM*	2	-2%	-15%
SMILES	HP1b binding inh	BAZ2B inh	G9a inh	PI5P4K alpha inh	PLK1 PBD inh	JMJD2A Tudor
CCCCCC(=O)NNC(=O)Cc1ccc([N+](=O)[O-])cc1	6%	7%	-40%	2	-7%	-10%
O=C(COc1ccc(F)cc1)OCc1cc(=O)n2nc(C3CC3)sc2n1	27%	-11%	5%[59 µM]	/	/	-7%
Nc1cc2nn(-c3ccccc3)nc2cc1Cl	33%	-16%	?	?	-18%	-9%
Cc1n[nH]c(=O)c2c(NC(=O)CSc3ncccn3)oc(C)c12	32%	0%	50µM*	1	-9%	-12%
S=c1[nH]nc(-c2ccc(Cl)cc2)n1/N=C/C=C/c1ccco1	?	?	/	?	27µM*	56µM*
COc1cccc(-c2ncc3ccccn23)c1	16µM*	35µM*	7.1µM*	12	1%	3.5µM*
N#CC(=C1CCCC1)c1nc(-c2ccccc2O)cs1	6%	-32%	35µM*	-12	?	-23%
COc1ccc(NC(=S)NNC(=O)C(C)n2nc(C)c([N+](=O)[O-])c2C)cc1 (stereo not drawn)	1%	7%	?	/	-29%	-20%
O=S(=O)(NCc1ccc(F)cc1)c1ccc2[nH]c3c(c2c1)CCCCC3	?	-26%[57.1 µM]	8.9µM*	/	/	45µM*
CCOC(=O)C1=C(C)NC(C)=C(C(=O)OCC)C1c1cc2ccc(C)cc2[nH]c1=O	-5%	?	50µM*	-4	-31%	-18%[57.1 µM]
Cn1nc(C(F)(F)F)c(C#N)c1N1CCN(c2ccccn2)CC1	-3%	1%	9%	3	24µM*	50µM*
CC1CCN(c2ccc(C(=O)Nc3ccc4c(c3)OCO4)cc2[N+](=O)[O-])CC1	?	?	?	1	2%	?
CCOC(=O)C1=CCN(S(=O)(=O)c2ccccc2C)C1c1ccc(Cl)c(Cl)c1 (stereo not drawn)	/	/	/	12	8%	/
Cc1cc(OCC(=O)OC(C)C(=O)NC2CC2)c(C(C)C)cc1Cl (stereo not drawn)	/	/	/	1	3%	/
Cc1ccc(C(=O)NC(=S)NNC(=O)c2cccc([N+](=O)[O-])c2)cc1	14%	12%	/	0	-12%	-12%
Cc1c(Cl)cccc1NC(=O)C1C2C=CC(C2)C1C(=O)O (stereo not drawn)	19%	4%	12%	-5	-2%	-6%
COc1ccc(C(=O)NC(=S)NNC(=O)c2ccc(C)cc2)cc1	9%	/	/	?	-29%	?
Cc1ccc(S(=O)(=O)N2CCCCC2)cc1NC(=O)CNc1ccc(C(F)(F)F)cc1	7%	7%	56µM*	0	-4%	-27%
COc1cc2[nH]c3c(N4CCN(c5ccccn5)CC4)ncnc3c2cc1OC	-9%	?	45µM*	-20	0%	-28%
NC1=NC(=O)/C(=C\c2ccc(-c3ccc(Cl)cc3)o2)S1	22%	-8%	?	-21	-15%	-16%
